Hit rate of the full screen: of about 5,500 compounds, about 2,000 (36%) were called active. Roughly 18% stayed inconclusive and do not appear here. Rule as the data show it: active = normalized growth mostly below about 0.91 (no sharp cut-off); inconclusive = no clear call, values can overlap the other calls; inactive = mostly above about 0.92. Some of the results follow.
Assay: chemical genetic growth profiling, strain panel (AID 1159580);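 also: tested at 20 µM; growth read once vehicle control cultures reached saturation at 30 °C; 1 = growth at the plate median or of vehicle wells; lower values mean less growth of the strain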
Details: S. cerevisiae deletion strains, growth OD

Measured: normalized growth

C1CCN2CC3CC(CN4CCCCC34)C2C1 (centres undefined)
inactive: locus YAL013W, strain DEP1, active compounds read low 1.01 | locus YAL021C, strain ccr4, active compounds read low 1 | locus YAL026C, strain drs2, active compounds read low 1.03 | locus YAL030W, strain snc1, active compounds read low 1.01 | locus YBL061C, strain skt5, active compounds read low 1.02 | locus YBR009C, strain hhf1, active compounds read low 1.02 | locus YBR021W, strain FUR4, active compounds read low 1 | locus YBR023C, strain chs3, active compounds read low 1.02 | locus YBR171W, strain sec66, active compounds read low 1.03 | locus YBR229C, strain ROT2, active compounds read low 1.01 | locus YBR231C, strain swc5, active compounds read low 1.01 | locus YBR279W, strain paf1, active compounds read low 1.02 | locus YCL011C, strain gbp2, active compounds read low 1.02 | locus YCL016C, strain dcc1, active compounds read low 1.02 | locus YCL029C, strain bik1, active compounds read low 1.01 | locus YCL061C, strain MRC1, active compounds read low 1.02 | locus YCL069W, strain vba3, active compounds read low 1.03 | locus YCR088W, strain abp1, active compounds read low 1.03 | locus YDL005C, strain med2, active compounds read low 1.03 | locus YDL035C, strain GPR1, active compounds read low 1.01 | locus YDL040C, strain nat1, active compounds read low 1.01 | locus YDL074C, strain BRE1, active compounds read low 1.01 | locus YDL101C, strain DUN1, active compounds read low 0.997 | locus YDL134C, strain PPH21, active compounds read low 1 | locus YDL185W, strain tfp1, active compounds read low 1.01 | locus YDL192W, strain arf1, active compounds read low 1.01 | locus YDR001C, strain nth1, active compounds read low 1.02 | locus YDR069C, strain doa4, active compounds read low 1.03 | locus YDR101C, strain arx1, active compounds read low 1.01 | locus YDR137W, strain rgp1, active compounds read low 1.02 | locus YDR150W, strain NUM1, active compounds read low 1.01 | locus YDR159W, strain sac3, active compounds read low 1.03 | locus YDR162C, strain NBP2, active compounds read low 0.993 | locus YDR195W, strain ref2 0.99 | locus YDR297W, strain sur2, active compounds read low 1.01 | locus YDR334W, strain swr1, active compounds read low 1.03 | locus YDR335W, strain msn5, active compounds read low 1.04 | locus YDR388W, active compounds read low 1 | locus YDR392W, strain spt3, active compounds read low 0.929 | locus YDR502C, strain sam2, active compounds read low 0.974 | locus YEL003W, strain gim4, active compounds read low 1.03 | locus YEL037C, strain rad23, active compounds read low 1.02 | locus YEL061C, strain CIN8 (second series), active compounds read low 1.03 | locus YEL061C, strain CIN8, active compounds read low 1.01 | locus YER015W, strain faa2, active compounds read low 1.01 | locus YER016W, strain bim1, active compounds read low 1.03 | locus YER110C, active compounds read low 1.02 | locus YER111C, strain swi4, active compounds read low 1.02 | locus YER155C, strain BEM2 (second series), active compounds read low 1.05 | locus YER155C, strain BEM2, active compounds read low 1.01 | locus YER167W, strain BCK2, active compounds read low 1.01 | locus YFR010W, strain ubp6, active compounds read low 1.02 | locus YGL078C, strain dbp3, active compounds read low 0.983 | locus YGL167C, strain pmr1, active compounds read low 1.02 | locus YGL173C, strain kem1, active compounds read low 1.03 | locus YGL227W, strain vid30, active compounds read low 1.02 | locus YGL240W, strain doc1, active compounds read low 1.03 | locus YGL248W, strain PDE1, active compounds read low 0.998 | locus YGL253W, strain hxk2, active compounds read low 1.02 | locus YGR078C, strain PAC10, active compounds read low 1 | locus YGR229C, strain SMI1, active compounds read low 1.01 | locus YHR013C, strain ard1, active compounds read low 1.01 | locus YHR027C, strain rpn1, active compounds read low 1.01 | locus YHR030C, strain SLT2, active compounds read low 1.01 | locus YHR079C, strain IRE1 (second series), active compounds read low 0.999 | locus YHR094C, strain hxt1, active compounds read low 1.01 | locus YHR129C, strain ARP1, active compounds read low 1 | locus YHR142W, strain chs7, active compounds read low 1 | locus YHR200W, strain rpn10, active compounds read low 1 | locus YIL066C, strain RNR3, active compounds read low 1.02 | locus YIL073C, strain SPO22, active compounds read low 1.07 | locus YIL125W, strain kgd1, active compounds read low 1 | locus YIR030C, strain dcg1, active compounds read low 1.01 | locus YJL092W, strain hpr5, active compounds read low 1.03 | locus YJL095W, strain BCK1 (second series), active compounds read low 1.02 | locus YJL095W, strain BCK1, active compounds read low 0.995 | locus YJL115W, strain asf1, active compounds read low 1.03 | locus YJL129C, strain trk1, active compounds read low 1.02 | locus YJL134W, strain LCB3, active compounds read low 1.01 | locus YJL154C, strain vps35, active compounds read low 1.02 | locus YJL164C, strain tpk1, active compounds read low 1.01 | locus YJL166W, strain qcr8, active compounds read low 1.02 | locus YJL168C, strain set2, active compounds read low 1.01 | locus YJL187C, strain SWE1 (second series), active compounds read low 1.01 | locus YJL187C, strain SWE1, active compounds read low 1.02
active: locus YDR318W, strain mcm21, active compounds read low 0.654 | locus YGL086W, strain mad1, active compounds read low 0.901 | locus YGR135W, strain pre9, active compounds read low 0.838 | locus YGR252W, strain gcn5, active compounds read low 0.732

Reference: PubChem BioAssay AID1159580 (chemical genetic matrix, 2015)
